# Shown are actives, neighbours in structure and some others; about 6.5% of the full set was active somewhere.
# Vaccinia mCherry: inhibitors of vaccinia virus infection (mCherry reporter signal) | AID 720579 | Vaccinia virus mCherry reporter infection, fluorescence | hit rate 0.63% among 310,000 | Potency, µM (highest dose often 36.5 µM), inactives show at the highest dose activity change, negative = inhibition, hits mostly inhibitors; calls by dose curve; tested in A549 cells; further: potency means the concentration at half of the fitted maximal effect; nearly all actives have a fitted effect of over 35% in size
# VACV Venus inh: vaccinia inhibition (Venus reporter); Vaccinia virus Venus reporter expression, fluorescence; Potency, µM (highest dose often 36.5 µM), for inactives: top-dose activity change, negative = inhibition, actives largely listed as inhibitors; hit rate 0.46% among 330,000; AID 720580; calls by dose curve; tested in A549 cells; further: potency means the concentration at half of the fitted maximal effect; nearly all actives have a fitted effect of over 30% in size
# HCMV antiviral: human cytomegalovirus inhibition; hit rate 4.5% among 410,000; HFF cells, HCMV-luciferase reporter, 72 h; hits give low values; activity change, negative = inhibition, % at 57.5 µM; in the data active means activity change below about -60%; inconclusive means no clear call, values can overlap the other calls; inactive means above about -39%
#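 Two compound doses tested in HFFs infected with HCMV-luciferase, MOI 1 PFU/cell, 72 h at 37C. Lysate luminescence read with OneGlo; data normalized against buffer-only and 10uM Salinomycin inhibitor controls.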
# FMDV antiviral: antivirals against foot and mouth disease virus. FMDV antiviral cell-based qHTS. Potency, µM (series often up to 57.9 µM), for inactives: at the top dose activity change, negative = inhibition, actives largely listed as inhibitors. hit rate 1.2% among 410,000. AID 1159524; calls by dose curve; tested in HEK293T cells; further: read-out not given here; potency means the concentration at half of the fitted maximal effect; nearly all actives have a fitted effect of over 45% in size
# MARV entry inh: inhibitors of Marburg virus binding or cell entry; AID 540276; hit rate 1.8% among 300,000; Marburg virus pseudotyped entry inhibition, cell reporter; Potency, µM (highest dose often 37.8 µM), inactives show top-dose activity change, negative = inhibition, usual class: inhibitors; calls by dose curve; tested in HEK293 cells; further: potency means the concentration at half of the fitted maximal effect
# Lassa entry inh: Lassa virus entry inhibition; Lassa virus pseudotype entry inhibition, cell reporter; Potency, µM (series often up to 37.9 µM), inactives show at the highest dose activity change, negative = inhibition, actives largely listed as inhibitors; hit rate 1.2% among 300,000; AID 540256; calls by dose curve; tested in HEK293 cells; further: potency means the concentration at half of the fitted maximal effect; nearly all actives have a fitted effect of over 50% in size
# Active calls of the source: *; i = inactive; ? = inconclusive; · = no result shown; [ ] = remark or other dose. On the % scale 0 is the no-effect control and ±100 the full control effect.
SMILES,Vaccinia mCherry,VACV Venus inh,HCMV antiviral,FMDV antiviral,MARV entry inh,Lassa entry inh
S=C(c1c[nH]c2ccc(Br)cc12)N1CCOCC1,·,·,-72*,0%,·,·
Cc1ccc[n+](C(C)C(=O)c2ccc(-c3ccccc3)cc2)c1 (centres undefined),-5%,-29%,-98*,-28%,?,?
N#Cc1c(N)nc(SCc2ccncc2)c(C#N)c1-c1cccs1,?,?,?,16µM*,?,?
N#Cc1ccc2c(c1)C[C@]1(c3ccsc3)Oc3c(c(=O)oc4ccccc34)[C@H]2O1,·,·,·,·,5%[14.2 µM],·
O=C(N/N=C/c1ccc[nH]1)c1cc2ccccc2cc1O,-6%,-11%,-99*,9%,23%[46.1 µM],-28%[46.1 µM]
COCCNc1nc(-c2ccoc2)nc2ccccc12,·,·,·,-12%,·,·
Cn1c(=O)c([N+](=O)[O-])c(N2CCSCC2)c2ccccc21,?,-22%,?,?,4%,?
COc1cccc([C@H]2NC(=O)C[C@@H]3C[C@@H](C)[C@@H](c4cccc(OC)c4)N3C(=O)C=CC[C@@H]2C)c1,·,·,·,·,8%[14.2 µM],?
CSCCC(NC(=O)c1ccc(Cl)cc1Cl)C(=O)NCC(c1cccs1)N(C)C (centres undefined),·,·,?,-3%,·,·
Cc1ccc2[nH]c(C)c(/C=C/c3cc[n+](C)cc3)c2c1,?,227%,-100*,-26%,8.9µM*,3.2µM*
CN(C(=S)Nc1ccc(SC(F)F)cc1)C(c1ccccc1)c1ccccc1,·,·,-72*,-13%,·,·
COCCSc1nnc(NC(=O)CCS(=O)(=O)c2ccccc2)s1,?,-28%,3,-1%,11µM*,-11%
COc1ccccc1NC(=O)Cn1c(=O)c(CNc2ccc(C)cc2)cc2cc3c(cc21)OCCO3,11%,11%,24,21%,·,-15%[46.1 µM]
c1ccc(-n2nnc3c(N4CCOCC4)ncnc32)cc1,·,·,-13,-85%,2.3µM*,5.2µM*
CCC(Oc1ccc(F)cc1)C(=O)Nc1nc(-c2ccc(F)cc2)ns1 (centres undefined),?,?,-98*,-19%,?,?
O=C1NC(=O)N(Cc2ccc(F)cc2)C(=O)/C1=C/c1cccs1,i,-2%,12,32µM*,-22%,-4%
Cc1cccc(CSc2nnc(CCCCCN)o2)c1,-2%,-3%,-76*,-19%,?,?
COc1cccc(/C=N/Nc2nc3ccccc3[nH]2)c1OC,-17%,-18%,154,43%,?,?
CCCCN1C(=O)c2ccc(C(=O)Nc3ccc(C)c(S(=O)(=O)N(C)C)c3)cc2C1=O,-14%,-11%,-28,18µM*,?,-28%
O=C(Nc1ccc(Oc2ccc3ccccc3c2)cc1)c1ccco1,-17%,-17%,-68*,0%,?,-36%
Cc1ccc(S(=O)(=O)N2[C@H](c3ccc(Cl)cc3)CC(=O)[C@@H]3CN(S(=O)(=O)c4ccccc4C)[C@H](c4ccc(Cl)cc4)C[C@@H]32)cc1,9%,-13%,-89*,-25%,·,·
Cc1ccc(NC(=S)NCc2cccs2)cc1,·,?,40,42%,?,9%
NC(N)=NC(=O)c1nc(Cl)c(N)nc1N,?,-24%,3,-12%,-16%,5%
O=c1c2cc(NC(=S)NC3CCCCC3)ccc2nc2n1CCCCC2,-12%,-14%,-80*,-27%,-29%[46.1 µM],11%[46.1 µM]
CN1CCN(c2nc3ccccc3nc2C(C#N)C(=O)OC2CCCCC2)CC1 (centres undefined),·,·,13,10%,-42%,-10%
SMILES,Vaccinia mCherry,VACV Venus inh,HCMV antiviral,FMDV antiviral,MARV entry inh,Lassa entry inh
Cn1nnnc1Sc1ncnc2scc(-c3cccc(S(C)(=O)=O)c3)c12,·,·,-5,-24%,·,·
CC1=CC2C(C(O)CC3(C)C2CC(C)C32OCOC23COCO3)C2(C)C/C(=C\O)C(=O)C=C12 (centres undefined),?,13µM*,-99*,40µM*,7.9µM*,?
Oc1ccc(Cl)cc1Nc1nc(NCC2CCCO2)c2ccccc2n1 (centres undefined),·,·,-13,28µM*,·,·
COCCSc1ccccc1C(=O)Nc1ccc(Cl)cn1,-13%,-3%,-69*,-23%,24%,9%
CC(C)c1ccc(C2c3c(-c4ccccc4O)n[nH]c3C(=O)N2CCc2ccccc2)cc1 (centres undefined),-3%,?,-100*,-7%,?,?
O=C(Cc1ccccn1)N1CC(=O)N2[C@H](CO)[C@@H](c3ccc(Br)cc3)[C@H]2C1,·,·,-101*,·,·,·
O=C(Nc1cc(C(=O)NC2CCOCC2)c2c(c1)ncn2C1CCCC1)c1ccccc1,-15%,-9%,·,-7%,·,·
O=C(C=Cc1cccc([N+](=O)[O-])c1)c1ccccc1,·,·,·,·,-27%[14.2 µM],?
CC1CCN(C(=O)COc2ccc(Nc3ccccc3)cc2)CC1,-2%,6%,-74*,-12%,?,-5%
COc1cc(-c2nc(-c3ccc(NC(=O)c4ccc5c(c4)OCO5)cc3)no2)cc(OC)c1OC,-18%,-15%,60,-24%,?,-6%
COc1ccc(O[C@@H]2[C@H](O)CO[C@@H]2C=CC#Cc2ccccc2)cc1,·,·,·,·,8%[14.2 µM],·
CC1N=C2C(=O)OC3C=CC=CC3=C2N1c1ccccc1 (centres undefined),·,·,·,·,4%,·
CC(=O)Nc1ccc(NC(=O)c2ccc(OCc3c(C)noc3C)cc2)cc1,-8%,-8%,11,-7%,-3%[46.1 µM],0%[46.1 µM]
CCc1ccc(OC)c(S(=O)(=O)Nc2ccc(Cc3ccncc3)cc2)c1,?,-18%,-75*,19%,?,13µM*
Cc1ccc(Oc2nc3c(c(=O)n(Cc4ccccc4Cl)c(=O)n3C)n2C)cc1C,?,?,11,-15%,0%[46.1 µM],17%[46.1 µM]
Cc1cccc(Nc2nc(-c3ccc(F)cc3)cs2)n1,-14%,-18%,255,0%,?,13µM*
O=C(c1cc2c(c(-c3cccc(-c4ccncc4)c3)n1)[C@H](CCO)N(C(=O)c1ccc3c(c1)OCO3)C2)N1CCOCC1,-8%,-2%,0,-24%,·,·
COc1ccc(-c2nc(CS(=O)(=O)CC(=O)NCCc3cc(OC)ccc3OC)c(C)o2)cc1,·,·,-71*,9%,?,-10%
CCc1nc2ccc(C(=O)Nc3ccc(NC(C)=O)cc3)cn2c1N(CCC(C)C)CCN(C)C,10%,-17%,-4,-2%,·,·
Cc1ccc(C)c(-n2nnnc2Sc2nnnn2-c2ccccc2)c1,·,·,-97*,16µM*,15µM*,?
CC1CCc2nc(NC(=O)c3ccco3)sc2C1 (centres undefined),-11%,?,-78*,-90%,1.3µM*,0.28µM*
